Data taken from PubChem BioAssay (NCATS).
Results filed as inconclusive are left out. Unmarked numbers belong to inactive results. Active and inactive are the calls of the source. Calls come from the whole dose curve; as a rule, active = well fitted inhibition curve with a large enough effect; inconclusive = small, poorly fitted or top-dose-only effect; inactive = flat fitted curve, though single readings scatter.

system: CRL-7250; test: Cytotoxic Profiling of Annotated Libraries Using Quantitative High-Throughput Screening (AID 1296008); details: Five cell lines viability, CellTiter-Glo ATP luminescence, 48-72 h; max response: hits give low values; note: nearly all actives have a fitted effect of over 60% in size
Method in brief: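 Compounds were pin-transferred onto cells and incubated 48 or 72 hr at 37 degree Celsius, 95% humidity. CellTiter-Glo was added, plates sat 10 min at room temperature, then ATP-coupled luminescence was imaged as the viability read-out.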
% is set by controls: 0 for no effect and ±100 for the full control effect; potency is the fitted concentration of half-maximal effect.

Cc1csc(NC(=O)c2ccc(COc3cccc(Cl)c3)o2)n1 was tested. Which max response did it give?
Its max response is -4.74%.

How did the max response turn out when C=C1C[C@]23C[C@H]1CC[C@H]2C1=C[C@H]2OC(=O)[C@@](C)([C@H]1[C@@H]3C(=O)O)[C@H]2O was run?
Its max response is 2.1%.

With C/C=C/c1ccc2c(c1)[C@@H](C)[C@H](c1ccc(O)cc1)O2 as the compound, how does the max response read?
The max response was -3.63%.

With CC(C)(O)C1CCC(C)(C2CCC3(C)C4CCC5C(C)(C(=O)OC6OC(CO)C(O)C(O)C6O)C(O)CC(O)C56CC46CCC23C)O1 (stereo not given) as the compound, how does the outcome read?
The outcome was “inactive”.

Which max response does the source give for COc1cc(O)cc(C)c1C(=O)OC1C(CO)OC(OC2C(O)C(O)C(O)C(O)C2O)C(O)C1O (stereo not given) here?
Its max response is -0.0302%.

CCCn1c(=O)c2[nH]c(-c3ccc(OCC(=O)O)cc3)nc2n(CCC)c1=O was tested. Which max response did it give?
The max response was 3.25%.

How did the outcome turn out when COC(=O)C1=COC(O[C@@H]2O[C@H](CO)[C@@H](O)[C@H](O)[C@H]2O)[C@H]2[C@@H]1[C@H](OC(=O)CCc1ccc(O)cc1)C[C@]2(C)O (stereo not given in full) was run?
The outcome was “inactive”.

For CCC(C)C(=O)OC1CC(C)C=C2C=CC(C)C(CCC(O)CC(O)CC(=O)O)C21 (stereo not given), which Potency is on record?
The Potency was 7.09 µM (active).

How did the outcome turn out when CC1=C2C[C@H]3O[C@@]3(C)CCC3O[C@@]3(C)C[C@@]2(O)OC1=O (stereo not given in full) was run?
The outcome was “inactive”.

CCOC(=O)c1sc(NC(=O)[C@H](C(C)C)n2c(=O)[nH]c3ccccc3c2=O)nc1C was tested. Which outcome did it give?
Its outcome is “inactive”.

For CC1=CC(=O)CC(C)(C)[C@@]1(O)CC[C@@H](C)O[C@@H]1O[C@H](CO)[C@@H](O)[C@H](O)[C@H]1O, which max response is on record?
The max response was 0.369%.

Which max response does the source give for O=C(O[C@H]1[C@@H]2C=CO[C@@H](O[C@@H]3O[C@H](CO)[C@@H](O)[C@H](O)[C@H]3O)[C@@H]2[C@@]2(CO)O[C@@H]12)c1ccccc1 here?
The max response was -3.06%.

With O=C(O)c1ccccc1NC(=O)N1CCC(c2ccccc2C(F)(F)F)CC1 as the compound, how does the outcome read?
Its outcome is “inactive”.

For CCCCOC(=O)NC(=O)C1c2ccccc2Oc2ccccc21, which max response is on record?
Its max response is -2.73%.

CC1(C)CC[C@]2(C(=O)O[C@@H]3O[C@H](CO)[C@@H](O)[C@H](O)[C@H]3O)CC[C@]3(C)C(=CCC4[C@@]5(C)C[C@@H](O)[C@H](O)C(C)(C)C5[C@H](O)C[C@]43C)[C@@H]2[C@@H]1O (stereo not given in full) was tested. Which outcome did it give?
Its outcome is “inactive”.

For CC(C)CCC1(O)C(=O)C(C)(C)C(O[C@@H]2O[C@H](CO)[C@@H](O)[C@H](O)[C@H]2O)C(C)(C)C1O (stereo not given in full), which max response is on record?
The max response was 0.265%.

For CC/C=C\C/C=C\C/C=C\CCCCCCCC(=O)OCC(O)COC1OC(CO)C(O)C(O)C1O (stereo not given), which max response is on record?
The max response was -2.54%.

Which max response does the source give for O=C(O)/C=C/c1cc2c(cc1O[C@@H]1O[C@H](CO)[C@@H](O)[C@H](O)[C@H]1O)OCO2 here?
Its max response is 4.22%.

How did the max response turn out when N#C[C@@H]1CCCN1C(=O)CNC12CC3CC(CC(O)(C3)C1)C2 was run?
Its max response is 2.02%.

With CC1OC(OC2C(C)OC(OC3C(OC(=O)C45CCC(C)(C)CC4C4=CCC6C7(C)CCC(OC8OC(C(=O)O)C(O)C(O)C8OC8OC(CO)C(O)C(OC9OC(C)C(O)C(O)C9O)C8O)C(C)(CO)C7CCC6(C)C4(C)CC5)OC(CO)C(O)C3O)C(O)C2O)C(O)C(O)C1O (stereo not given) as the compound, how does the max response read?
The max response was 3.83%.

For CCn1c(=O)c(-c2ccn[nH]2)cc2c(C)nc(N)nc21, which Potency is on record?
Its Potency is 2.31 µM (active).

For Cc1nc2sc(C(=O)NCc3ccncc3)c(N)c2c(C)c1Cl, which max response is on record?
The max response was 0.486%.

CC1(C)CCCC2(C)C(C(=O)O)=CCC12 (stereo not given) was tested. Which max response did it give?
Its max response is -16.1%.

C/C1=C\[C@H]2OC(=O)[C@@H](C)[C@@H]2CC/C(C(=O)O)=C/CC1 was tested. Which max response did it give?
The max response was -1.29%.

With CC(Oc1ccc2[nH]nc(/C=C/c3cnn(CCO)c3)c2c1)c1c(Cl)cncc1Cl (stereo not given) as the compound, how does the Potency read?
Its Potency is 1.46 µM (active).

With CC(O)/C=C/C1(O)C2(C)COC1(C)CC(O)C2 (stereo not given) as the compound, how does the max response read?
The max response was -12.7%.

Which max response does the source give for C/C=C1\[C@H](O[C@@H]2O[C@H](CO)[C@@H](O)[C@H](O)[C@H]2O)OC=C(C(=O)OC)[C@H]1CC(=O)O here?
The max response was -9.39%.

CC(/C=C/C1=CC2=CC(=O)C(C)(O)C(O)C2=CO1)=C\C(C)CCO (stereo not given) was tested. Which max response did it give?
Its max response is -1.14%.

For COC(=O)[C@@H](O)[C@H]1[C@@]2(C)CC3(O)[C@@H](C(=O)[C@H]2O)[C@]24O[C@]25CC(=O)O[C@@H](c2ccoc2)[C@]5(C)CCC4[C@]13C (stereo not given in full), which outcome is on record?
The outcome was “inactive”.

For CO[C@H]1/C=C\O[C@@]2(C)Oc3c(C)c(O)c4c(O)c(c5c(nc6cc(C)ccn65)c4c3C2=O)NC(=O)/C(C)=C\C=C/[C@H](C)[C@H](O)[C@@H](C)[C@@H](O)[C@@H](C)[C@H](OC(C)=O)[C@@H]1C, which max response is on record?
The max response was -2.8%.
